Source: PubChem
The sample as a whole holds a higher share of hits than the screen did.
Dicer processing: blocks human Dicer maturation of pre-miR-21; AID 1347074; Q9UPY3; 47,000 compounds, 6% hits; z-score at 25 µM; cat-ELCCA pre-miR-21 Dicer processing, chemiluminescence; hits give high values; in the data active means z-score above about 3, passing the limit was not always enough;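 further: plate controls were vehicle for no effect and no enzyme for full effect; higher signal means more uncleaved substrate so more Dicer inhibition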
Target sequence (Q9UPY3 whole entry, looked up): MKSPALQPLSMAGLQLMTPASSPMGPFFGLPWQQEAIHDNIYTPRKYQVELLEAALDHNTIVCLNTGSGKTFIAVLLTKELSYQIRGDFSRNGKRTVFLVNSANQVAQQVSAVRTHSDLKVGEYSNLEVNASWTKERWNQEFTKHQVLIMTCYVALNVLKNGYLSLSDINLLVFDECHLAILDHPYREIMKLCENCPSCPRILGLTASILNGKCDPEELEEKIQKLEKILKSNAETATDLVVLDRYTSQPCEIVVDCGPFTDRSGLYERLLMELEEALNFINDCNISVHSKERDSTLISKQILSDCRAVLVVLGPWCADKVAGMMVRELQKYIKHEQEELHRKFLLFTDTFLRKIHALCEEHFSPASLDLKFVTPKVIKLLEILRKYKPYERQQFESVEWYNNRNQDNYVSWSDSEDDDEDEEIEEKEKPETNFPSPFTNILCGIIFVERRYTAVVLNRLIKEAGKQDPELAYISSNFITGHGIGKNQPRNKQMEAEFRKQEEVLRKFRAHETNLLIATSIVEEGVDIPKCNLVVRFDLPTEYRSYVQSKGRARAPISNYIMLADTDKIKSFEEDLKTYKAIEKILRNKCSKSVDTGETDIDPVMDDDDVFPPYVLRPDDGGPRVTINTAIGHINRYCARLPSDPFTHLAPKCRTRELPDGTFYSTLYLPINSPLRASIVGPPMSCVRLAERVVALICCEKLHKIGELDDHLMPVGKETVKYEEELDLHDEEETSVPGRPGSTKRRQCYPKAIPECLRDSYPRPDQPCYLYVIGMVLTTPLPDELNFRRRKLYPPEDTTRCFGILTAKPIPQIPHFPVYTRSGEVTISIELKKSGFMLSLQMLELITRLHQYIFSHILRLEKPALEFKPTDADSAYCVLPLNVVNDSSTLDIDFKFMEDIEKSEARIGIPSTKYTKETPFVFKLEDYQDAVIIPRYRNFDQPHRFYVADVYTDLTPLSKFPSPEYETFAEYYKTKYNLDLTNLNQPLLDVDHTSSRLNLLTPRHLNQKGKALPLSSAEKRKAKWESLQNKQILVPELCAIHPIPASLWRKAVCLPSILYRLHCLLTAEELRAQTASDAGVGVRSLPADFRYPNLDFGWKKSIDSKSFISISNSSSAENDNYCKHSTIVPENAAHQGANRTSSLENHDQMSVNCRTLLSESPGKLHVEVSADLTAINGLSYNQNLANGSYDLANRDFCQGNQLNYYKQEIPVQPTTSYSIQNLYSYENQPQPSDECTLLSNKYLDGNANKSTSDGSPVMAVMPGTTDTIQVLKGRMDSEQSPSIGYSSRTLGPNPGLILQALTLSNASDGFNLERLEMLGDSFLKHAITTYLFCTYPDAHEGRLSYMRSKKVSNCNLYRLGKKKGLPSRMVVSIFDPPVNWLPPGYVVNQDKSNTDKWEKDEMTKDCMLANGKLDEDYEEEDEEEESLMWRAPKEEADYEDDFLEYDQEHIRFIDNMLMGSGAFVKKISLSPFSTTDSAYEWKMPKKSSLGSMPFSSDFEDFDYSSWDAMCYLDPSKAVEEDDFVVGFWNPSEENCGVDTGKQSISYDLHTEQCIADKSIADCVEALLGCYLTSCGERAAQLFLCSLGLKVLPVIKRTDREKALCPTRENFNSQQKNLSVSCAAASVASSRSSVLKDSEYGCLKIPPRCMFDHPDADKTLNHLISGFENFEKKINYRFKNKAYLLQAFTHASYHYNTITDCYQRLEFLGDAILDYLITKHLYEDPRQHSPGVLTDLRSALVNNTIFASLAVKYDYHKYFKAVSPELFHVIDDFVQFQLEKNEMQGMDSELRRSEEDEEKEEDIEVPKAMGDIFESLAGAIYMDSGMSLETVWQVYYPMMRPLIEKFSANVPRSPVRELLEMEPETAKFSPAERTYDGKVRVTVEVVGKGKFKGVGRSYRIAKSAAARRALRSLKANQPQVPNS
Numbers without * were called inactive.

SMILES	Dicer processing
Cc1cccc(NC(c2cccnc2)c2ccc3cccnc3c2O)n1 (configuration not stated)	3.5*
CC1(C)CC(=O)C2=C(C1)c1c(ccc3ccccc13)NC2c1ccc(O)c(O)c1 (configuration not stated)	13*
CSc1nnc(-c2ccc(Br)s2)n1C	-1.5
Nc1ccc(Cc2nc3ccc(C(=O)O)cc3[nH]2)cc1	1.7
CCOC(=O)C1(C)C=C(Nc2ccc(OCC)cc2)C(=O)N1c1ccc(OCC)cc1 (configuration not stated)	3.2*
Cc1cc(C)nc(NS(=O)(=O)c2ccc(NC(=O)Nc3c(-c4ccccc4)noc3C)cc2)n1	-1
CCOC(=O)Oc1ccc2c(=O)c(Oc3cc(C)cc(C)c3C)coc2c1	-1
Cc1ccc(S(=O)(=O)Cc2csc(N3CCOCC3)n2)cc1	1.1
CCOC(=O)c1ccc(NC(=S)NC(C)(C)CO)cc1	-1.5
COc1ccc(C2CC(=O)C3=C(C2)NC(C)=C(C(=O)OC(C)C)C3c2ccccc2OC)cc1OC (configuration not stated)	1
Cc1cc(C(C)(C)C)cc(S(=O)(=O)Nc2ccc(O)c(Sc3ncn[nH]3)c2)c1C	8.2
O=C(O)c1c(-c2ccccc2)nnc2ccccc12	-0.97
CC(=O)OCCCNc1nc2c([nH]1)c(=O)n(C)c(=O)n2C	0.14
COc1ccc(OC)c(CN2CCN(S(=O)(=O)c3ccc4ccccc4c3)CC2)c1	1.9
COc1ccc(S(=O)(=O)n2c(C)nc3ccccc32)cc1OC	-0.67
NS(=O)(=O)c1cccc(-c2ccc(C3Nc4ccccc4-c4nc5ccccc5n43)o2)c1 (configuration not stated)	0.57
O=C1CCCC2=C1C(c1ccc(F)cc1)C1C(=O)c3ccccc3C1=N2 (configuration not stated)	-0.85
N=C(N)SCc1cccc(CSC(=N)N)c1F	-3.4
CCOC(=O)C(=CNCCNc1ncccc1C(F)(F)F)C(=O)OCC	-0.27
S=C(N/N=C\c1cccc2ccccc12)Nc1cccc(Cl)c1Cl	3.8*
CSc1ssc(=Nc2ccc(F)c(F)c2)c1-c1ccccc1	3.6*
COc1ccc(C2Nc3ccccc3-c3cc(C)nn32)c(OC)c1 (configuration not stated)	0.44
COc1cc2c(cc1OC)CN(C(=O)c1ccco1)CC2	5*
Cc1ccc(S(=O)(=O)Oc2ccc(/C=C3\NC(=O)NC3=O)cc2)cc1	-0.5
CSc1scc(Cl)c1S(=O)(=O)C(C)C	14*
SMILES	Dicer processing
O=C(CN1C(=O)NC2NC(=O)NC21)NC1CCCCC1 (configuration not stated)	3.2*
O=C(Nc1ccc2oc(-c3cccc(F)c3)nc2c1)c1ccc([N+](=O)[O-])o1	0.94
CCN1C(=O)c2cccc3c(NC(=O)c4ccccc4C)ccc1c23	-1.5
CC(=O)O/N=C/c1[nH]ncc1Br	1.1
COc1ccc(OC)c(S(=O)(=O)Oc2ccc3ccccc3c2I)c1	-0.26
N#CC(=Nc1ccc(F)cc1F)C1=C(O)c2ccccc2C1=O	-3.2
O=C(c1ccc2c(c1)CCO2)N1CCN(C(=O)c2ccc3c(c2)CCO3)CC1	-0.49
COc1ccc(Nc2nc(-c3ccccn3)cs2)c(OC)c1	5.3*
C/C(=N\NC(=S)NCC(C)(C)C)c1cc(F)ccc1O	0.16
O=[N+]([O-])c1cc(C(F)(F)F)ccc1-c1ccc(C(F)(F)F)cc1[N+](=O)[O-]	1.8
CCCc1[nH]nc2c1C1(CCN(C(=O)OCC)CC1)C(C#N)=C(N)O2	-1.5
Cc1cc(C)n2c(Br)c(CSc3nnnn3-c3ccccc3)nc2n1	4.2*
C=CCN1C(=O)C2(/C(=C(/O)c3ccc(F)cc3)C(=O)C(=O)N2CCN(C)C)c2ccccc21 (configuration not stated)	3.9*
COc1ccc2c(c1)CCCN2C(=O)c1c(-c2c(Cl)cccc2Cl)noc1C	-1.1
Cc1ccc(NC(=S)N2CCc3sccc3C2C)cc1Cl (configuration not stated)	-0.54
COc1ccc(-n2c(CCC(=O)O)ccc2-c2cccs2)cc1	1.3
COc1cc(/C=C2\N=C(C)OC2=O)cc(OC)c1	1.1
Cc1ccc(C2Oc3ccccc3C3CC(c4ccncc4)=NN32)cc1 (configuration not stated)	-0.49
Cc1nn(-c2ccccc2)nc1C(=O)ONC(=O)c1ccccc1	-0.38
Cc1nnc(SCC(=O)c2ccc(F)cc2)s1	0.8
COc1ccc2c(c1)c(=O)oc1c(C)c3occ(-c4ccc(F)cc4)c3cc12	-0.64
Cc1cn(-c2ccccc2)nc1C(=O)Nc1nn(C)c2ccccc12	1.2
CSc1ncccc1C(=O)c1c(C)[nH]n(-c2ccccc2)c1=O	-2.4
CC(=O)N1c2ccccc2CC1S(=O)(=O)O (configuration not stated)	-1.3
Cc1ccc(C)c(Cn2c(=O)c3cnc4c(c(C)nn4C)c3n2C)c1	-0.29
SMILES	Dicer processing
O=[N+]([O-])c1cccc(-c2noc(CSC3=NCCN3)n2)c1	-1.1
c1ccc(-c2cc(N3CCOCC3)nn2-c2ccccc2)cc1	-1.7
Clc1cccc(Cl)c1CO/N=C1\CSCc2ccccc21	-1.8
CC(C)Oc1ccccc1Nc1ncnc2ccccc12	16
N=C(N)c1cc(Cl)cc(Cl)c1	-0.57
O=C(Nc1cc(C(F)(F)F)ccc1N1CCOCC1)c1cccnc1Oc1ccccc1	-0.36
O=C(Nc1ccc(OC(F)(F)F)cc1)Nc1nc(-c2ccc(F)c(F)c2)cs1	1.6
Cc1ccc(OCC(O)CN2C(=O)NC(C)(C)C2=O)cc1C (configuration not stated)	0.02
C=CCN1C(=O)C(O)(CC(=O)c2ccc(C)s2)c2cc(Br)ccc21 (configuration not stated)	3
CCOc1ccccc1NC(=O)NC(=O)N(c1ccccc1)S(C)(=O)=O	-1
COC(=O)/C=C(/Nc1ccc(Cl)cc1)C(=O)OC	1.9
CC1(C)Cc2c(sc3[nH]c(=O)n(CC(=O)O)c(=O)c23)CO1	3.9*
CCc1cc2c(=O)c(-c3nc4ccccc4[nH]3)coc2c(CN(CC)CC)c1O	0.96
COC(=O)CC1(C(=O)OC)Oc2ccccc2C(=O)N1c1cc(Cl)cc(Cl)c1 (configuration not stated)	-0.2
CC(C)(C)OC(=O)NCC(=O)NNC(=S)Nc1ccccc1	-0.45
CCCCn1c(-c2ccc(N)cc2)nc2ccccc21	0.23
CCCSc1nc(N2CCCC2)c2c(c1C#N)CC(C)(C)OC2	3.6*
COc1ccc(-c2cc(-c3cccs3)[nH]c(=S)c2C#N)cc1	1.1
Cn1cccc1C(=O)N/N=C(\N)CSc1ccc(Cl)cc1	-0.2
C#Cc1cccc(NC(=O)c2ccccc2)c1	-0.48
O=C(CSc1ncc(Sc2ncccn2)c(-c2ccc(Cl)cc2)n1)c1ccc(Cl)cc1	-1.2
COc1ccc(-c2csc(Nc3ccc(C)cn3)n2)cc1OC	1.1
Cc1cc2cc(N(C(=O)c3ccncc3)S(=O)(=O)c3cc(C)c(C)cc3C)ccc2o1	-0.81
O=C(c1ccncc1)N(c1cc2sc(=O)oc2c2ccccc12)S(=O)(=O)c1ccc(F)cc1	-2.7
